“And” between values parts separate entries of the source, which are not always exact repeats. Equal entries are not always repeated. Inconclusive results are not listed. Where a call stands in place of a potency, no number is given. More than one record can exist for a structure, and the calls need not agree. The source made the active and inactive calls. Calls come from the whole dose curve; as a rule, active = well fitted cell-killing curve with a large enough effect in the repeat runs; inconclusive = weak or mixed curves, or effect the other way; inactive = no such curve, though single readings can be large or run the other way.
Potency is the fitted concentration of half-maximal effect.

The experiment is described as follows: qHTS assay for identifying genotoxic compounds that show differential cytotoxicity against isogenic chicken DT40 cell lines with known DNA damage response pathways - Rev3 mutant cell line (AID 743014). Note: nearly all actives have a fitted effect of over 55% in size. The conditions noted are these: chicken DT40 Rev3-/- viability, CellTiter-Glo, 40 h; series mostly up to 68.4 µM. The text has this:
National Center for Advancing Translational Sciences [NCATS]
NIH Chemical Genomics Center [NCGC]
U.S. Environmental Protection Agency [EPA]
National Institutes of Environmental Health Sciences [NIEHS]
National Toxicology Program [NTP]
U.S. Food and Drug Administration [FDA]
DNA repair pathways play a critical role in cellular homeostasis by repairing DNA damage induced by endogenous processes and xenobiotics. Isogenic chicken DT40 cell lines deficient in different DNA repair pathways can be used to identify genotoxic compounds and aid in characterizing the nature of the DNA damage induced. Two DNA repair-deficient cell lines with disrupted genes, Rad54/Ku70 or Rev3, were used to screen the Tox21 10K compound library. Possible genotoxicity was based on the presence of a significant increase in cytotoxicity in one or more of the DNA repair-deficient cell lines compared to that observed in the parental DNA repair-proficient cell line. CellTiter Glo viability assay (Promega, Madison, WI) was used to measure cell viability in these cells after compound treatment. This assay includes the data from the Rev3 mutant cell line.
Tox21 Assay Protocol Summary:
300 DT40 mutant cells in 5 uL/well were dispensed into white, solid-bottom 1536-well plates using a Multidrop Combi (ThermoFisher Scientific, Waltham, MA) dispenser. After the assay plates were incubated at 37 C/5% CO2 for approximately 0.5 hour, 23 nL of compounds dissolved in DMSO, positive controls or DMSO only was transferred into the assay plate by a pintool work station (Kalypsys, San Diego, CA). The assay plates were incubated at 37 C/5% CO2 for 40 hours. After 5 uL per well of CellTiter-Glo reagent was added into each well of the assay plates, the plates were incubated for 30 min at room temperature and the luminescence intensity of the plates was measured using a ViewLux (PerkinElmer, Shelton, CT) plate reader.
A general note: In qHTS, concentration-response curves come from the screen itself.
`O=C(c1ccccc1)c1ccccc1O`: the Potency result was “inactive”. Regarding `COC(C)COC(C)COC(C)CO` (stereo not given), the Potency entry is “inactive”. For `COC(=O)c1ccccc1`, the Potency entry is “inactive”. Take `Cc1cccc([N+](=O)[O-])c1C`: the Potency entry is “inactive”. In the case of `CN(C)CCC=C1c2ccccc2CCc2ccccc21`, the Potency was 13.3 µM (active) and 30.6 µM (active).

Consider `Cc1c(C(N)=O)cc([N+](=O)[O-])cc1[N+](=O)[O-]`, for which the Potency entry is “inactive”. Under `Nc1ccc(Nc2ccccc2)cc1` stands 67.8 µM (active) and 54.5 µM (active) and 34.4 µM (active); under `CC(C)OC=O`, 72.9 µM (active) and inactive; under `O=C(O)c1ccccc1Nc1cccc(C(F)(F)F)c1`, 48.6 µM (active). On to `OC[C@H]1O[C@@H]2O[C@H]3[C@H](O)[C@@H](O)[C@@H](O[C@H]4[C@H](O)[C@@H](O)[C@@H](O[C@H]5[C@H](O)[C@@H](O)[C@@H](O[C@H]6[C@H](O)[C@@H](O)[C@@H](O[C@H]7[C@H](O)[C@@H](O)[C@@H](O[C@H]8[C@H](O)[C@@H](O)[C@@H](O[C@H]1[C@H](O)[C@H]2O)O[C@@H]8CO)O[C@@H]7CO)O[C@@H]6CO)O[C@@H]5CO)O[C@@H]4CO)O[C@@H]3CO`, for which the Potency entry was “inactive”.

For the compound `CC(C(=O)O)c1cccc(C(=O)c2ccccc2)c1` (stereo not given), the Potency result was “inactive”. As to `O=C1OC2(c3cc(Br)c(O)c(Br)c3Oc3c2cc(Br)c(O)c3Br)c2c(Cl)c(Cl)c(Cl)c(Cl)c21`, the Potency result is “inactive”. The result for `CCOCCOCCO` reads “inactive”; that for `Cc1cccc(N(C)C(=S)Oc2ccc3ccccc3c2)c1`, “inactive and 43.3 µM (active)”; that for `CCCC(=O)O`, “inactive”.

Consider `COc1cc([C@@H]2c3cc4c(cc3[C@H](O)[C@H]3COC(=O)[C@H]23)OCO4)cc(OC)c1OC`, for which the Potency was 29.8 nM (active) and 19.3 nM (active).

On to `Nc1ncn([C@@H]2O[C@H](CO)[C@@H](O)[C@H]2O)c(=O)n1`, for which the Potency is 1.88 µM (active) and 1.22 µM (active). Turning to `O=[N+]([O-])c1ccc2c(c1)Cc1ccccc1-2`, the Potency entry was “inactive”. For the compound `CC(C)(C)NC(=O)[C@H]1CC[C@H]2[C@@H]3CC[C@H]4NC(=O)C=C[C@]4(C)[C@H]3CC[C@]12C`, the Potency result is “inactive and 60.4 µM (active) and 27.3 µM (active)”. Under `CC(C)Oc1ccc2c(=O)c(-c3ccccc3)coc2c1` stands 4.22 µM (active); under `Nc1ccc(Cl)cc1Cl`, “inactive”.

On to `c1ccncc1`, for which the Potency entry was “inactive”. For `Cc1ccc(C(=O)c2cc(O)c(O)c([N+](=O)[O-])c2)cc1`, the Potency entry is “inactive and 68.6 µM (active)”.

`O=CCCCC=O`: the Potency was 2.17 µM (active). For the compound `CCCc1c(OCCCCc2nn[nH]n2)ccc(C(C)=O)c1O`, the Potency was 29.8 µM (active) and inactive. Take `O=C=Nc1ccc(Cc2ccc(N=C=O)cc2)cc1`: the Potency was 10.7 µM (active) and inactive. For the compound `c1cc(-c2ccncc2)ccn1`, the Potency entry is “inactive”. Under `COC(=O)CCC(=O)OC` stands “inactive”. The result for `c1cc(N(CC2CO2)CC2CO2)ccc1OCC1CO1` (stereo not given) reads 10.9 nM (active) and 12.2 nM (active); that for `CCC(C)c1ccccc1O` (stereo not given), “inactive”; that for `CCOC(=O)C(C#N)=C(c1ccccc1)c1ccccc1`, 26.6 µM (active) and 15.4 µM (active). Regarding `CC(C)CC(C)(O)C#CC(C)(O)CC(C)C` (stereo not given), the Potency is 54.5 µM (active). Turning to `NNc1ccc(C(=O)O)cc1`, the Potency entry is “inactive”. Consider `CN(C)c1nc(N(C)C)nc(N(C)C)n1`, for which the Potency result is “inactive”. `OC1CCCCCCCCCCC1`: the Potency entry is “inactive”. As for `C[C@]12CCC(=O)C=C1CC[C@@H]1[C@@H]2C(=O)C[C@@]2(C)[C@H]1CC[C@]2(O)C(=O)CO`, the Potency result is “inactive and 61.1 µM (active)”. As for `O=S(=O)(O)c1ccc(O)cc1`, the Potency result is “inactive”. Consider `CC1=CCC(C(C)(C)O)CC1` (stereo not given), for which the Potency result was “inactive”.

As for `C[C@]12CC[C@H]3[C@@H](CCC4=CC(=O)CC[C@@]43C)[C@@H]1CC[C@@H]2C(=O)CO`, the Potency is 9.69 µM (active). On to `CCCCOCCOCCOCCO`, for which the Potency result is “inactive”.

For the origin of these results see PubChem BioAssay (Tox21).
